In the library only some 4.1% were active in any assay of this set; here they are far more common.
PfHsp90 yeast 2 – reduces growth (ATP signal) of yeast expressing P. falciparum Hsp90; S. cerevisiae expressing PfHsp90, BacTiter-Glo ATP, 48 h; yeast lacking PDR1 and PDR3 efflux regulators; AID 504621; 0.32% of 310,000 active; inhibition, % at 9.4 µM;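 active = every replicate shows inhibition above about 80%, whatever the replicate mean, limit read from the data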
NLRP3 yeast inh – NALP3 inhibition in yeast; Yeast reconstituted NLRP3/ASC/caspase-1, beta-gal luminescence, 24 h; inhibition, % at 10 µM; 0.39% of 330,000 active; AID 2825;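 active = inhibition of 50% or more; inactive = inhibition below 50%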
NALP1 yeast inh – blocks the NALP1 inflammasome reconstituted in yeast. S. cerevisiae NALP1/ASC/caspase-1 growth, X-gal OD620, 72 h. inhibition, % at 10 µM. 0.61% of 280,000 active. AID 2071; in the data active = inhibition mostly above about 24%, no sharp cut-off; inactive = mostly below about 32%
TIM10 inh – inhibits growth of TIM10 yeast strain; S. cerevisiae TIM10 strain growth, BacTiter-Glo luminescence, 24 h; inhibition, % at 10 µM; 1.4% of 330,000 active;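 active = inhibition of 40% or more at the single tested concentration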;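 also: wild-type TIM10 isogenic control strain grown at permissive 25 °C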
tim23-1 inh – growth inhibitors of tim23-1 mutant yeast; 1.3% of 330,000 active; inhibition, % at 20 µM; S. cerevisiae tim23-1 growth, BacTiter-Glo luminescence, 24 h;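 active = growth inhibition of the mutant yeast at or above 50%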;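 also: temperature-sensitive mutant grown at 25 °C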
tim10-1 inh – inhibits growth of tim10-1 mutant yeast; S. cerevisiae tim10-1 ts strain growth, BacTiter-Glo, 24 h; inhibition, % at 20 µM; 2.2% of 330,000 active; AID 463190;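 active = inhibition of at least 40%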;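 also: mutant grown at 25 °C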
NALP3 confirm – confirmation of NALP3 inhibitors in yeast; yeast expressing human NALP3, luminescence; shares compounds with NLRP3 yeast inh; AID 435006; inhibition, % at 10 µM; 81% of 1,300 active; in the data active = inhibition above about 48%
Casp1 ASC ctr – caspase-1-ASC yeast counter-screen hit | shares compounds with NLRP3 yeast inh | yeast expressing Caspase-1-ASC, luminescence counter screen | 66% of 1,000 active | inhibition, % at 10 µM
NALP3 retest – yeast NALP3 inhibition, confirmed on retest | AID 488794 | inhibition, % at 10 µM | shares compounds with NLRP3 yeast inh | yeast expressing human NALP3, luminescence read-out | 53% of 1,000 active
tim10-1 conf – tim10-1 yeast growth inhibition, confirmed; 56% of 7,400 active; AID 463213; shares compounds with tim10-1 inh; inhibition, % at 20 µM; S. cerevisiae tim10-1 ts strain growth, BacTiter-Glo, 24 h;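 active = inhibition of yeast growth at or above a set limit in either of two repeat tests at 20 µM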;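 also: tim10-1 mutant grown at permissive 25 °C to find synthetic lethal compounds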
TIM10 conf – TIM10 yeast growth inhibition, confirmed. AID 463215. inhibition, % at 10 µM. shares compounds with TIM10 inh. S. cerevisiae tim10 strain growth, BacTiter-Glo luminescence, 24 h. 63% of 4,600 active;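 active = inhibition of yeast growth at or above a set limit in either of two replicates at 10 µM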; also: this counterscreen used the strain with wild-type TIM10
tim23-1 conf – confirmation of tim23-1 mutant yeast growth inhibitors | shares compounds with tim23-1 inh | inhibition, % at 20 µM | S. cerevisiae tim23-1 growth, BacTiter-Glo luminescence, 24 h | AID 463218 | 83% of 4,400 active;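 active = inhibition above about 39% in either of two replicate wells at 20 µM, limit read from the data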;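 also: temperature-sensitive tim23-1 mutant grown at 25 °C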
Of the large screens only hits and unclear results are named; the others gave an inactive call (follow-up assays come after a bar, where shown). Rule as the data show it, unless noted: active = inhibition above about 50%; inactive = the rest.

CN1C(=O)C(=Cc2c(OCc3cnc(Cl)s3)ccc3ccccc23)C(=O)N(C)C1=O	NLRP3 yeast inh 59, TIM10 inh 46, tim23-1 inh 75 | NALP3 confirm 58 | Casp1 ASC ctr 72 | NALP3 retest 62 | TIM10 conf 53 | tim23-1 conf 81
C[CH2][Hg][S]c1ccccc1C(=O)O	PfHsp90 yeast 2 109, NLRP3 yeast inh 98 (no result: NALP1 yeast inh) | NALP3 confirm 99 | Casp1 ASC ctr 100 | NALP3 retest 99
Cc1c(NC(NC(=O)CF)C(Cl)(Cl)Cl)c(=O)n(-c2ccccc2)n1C (stereo not given)	none
C[C@]12CCC3C(CC[C@@H]4CC(=O)CC[C@]34C)C1CC[C@@H]2O (stereo not given in full)	NLRP3 yeast inh 68 (no result: NALP1 yeast inh) | NALP3 confirm 58
COC(=O)C1=C(c2cccc(C#N)c2)C[C@@H]2CC[C@H]1N2C(=O)NCc1ccco1	none (no result: NALP1 yeast inh)
CC1(C)C(=O)CC[C@@]2(C)C1=CCC1C2CC[C@]2(C)C(=O)CCC12 (stereo not given in full)	NLRP3 yeast inh 59 (no result: NALP1 yeast inh) | NALP3 confirm 48
CC12CCC3C(CCC4C/C(=N/O)CCC43C)C1CCC2O (stereo not given)	NLRP3 yeast inh 63 | NALP3 confirm inactive | Casp1 ASC ctr 63 | NALP3 retest inactive
C[C@]12CCC(=O)C[C@@H]1CC[C@@H]1[C@@H]2CC[C@]2(C)[C@@H](O)CC[C@@H]12	NLRP3 yeast inh 50 (no result: PfHsp90 yeast 2, NALP1 yeast inh) | NALP3 confirm 55 | Casp1 ASC ctr 60 | NALP3 retest inactive
N[C@@H](Cc1c[nH]c2ccccc12)c1nnc(SCc2ccc(F)cc2)o1	none (no result: PfHsp90 yeast 2, NLRP3 yeast inh, TIM10 inh, tim23-1 inh, tim10-1 inh)
COc1ccc(-n2nc(C(=O)NCC(=O)N3CCC4(CC3)OCCO4)c3ccccc3c2=O)cc1Cl	none
CC(C)COC(=O)c1ccccc1C(=O)OCC(C)C	none
C[C@]12CC(=O)CC1CCC1C2CC[C@@]2(C)C1CC[C@@H]2O (stereo not given in full)	NLRP3 yeast inh 60, NALP1 yeast inh 42 | NALP3 confirm 61 | Casp1 ASC ctr 63 | NALP3 retest inactive
COc1cccc(CC(=O)N2CCN(Cc3cccc(Cl)c3)CC2)c1	none
CN1C(=O)/C(=C/c2cccn2-c2ccc3ccccc3c2)C(=O)NC1=S	NLRP3 yeast inh 56, TIM10 inh 46, tim23-1 inh 66, tim10-1 inh 56 | NALP3 confirm inactive | tim10-1 conf 53 | TIM10 conf 49 | tim23-1 conf 64
CCCCC/C(=N\O)c1c[nH]c2ccccc12	NLRP3 yeast inh 55 | NALP3 confirm 57 | Casp1 ASC ctr 53 | NALP3 retest inactive
O=C(Cc1ccccc1)N1CCN(Cc2ccc(F)cc2)CC1	none
C[C@]12CC[C@H](O)C[C@H]1CC[C@@H]1[C@@H]2CC[C@]2(C)C(=O)CC[C@@H]12	NLRP3 yeast inh 54 (no result: NALP1 yeast inh) | NALP3 confirm 67 | Casp1 ASC ctr 65 | NALP3 retest 56
CCCC(=O)NC(Oc1ccc(Cl)cc1Cl)C(Cl)(Cl)Cl (stereo not given)	none
CC1=C2[C@H]3OC(=O)[C@@H](C)[C@@H]3CC[C@@]2(C)C=CC1=O	none (no result: NALP1 yeast inh)
Cn1cc(C(O)CN2CCCCC2)c2ccccc21 (stereo not given)	none
COc1ccc2c(c1)CC1(CN2C)C(=O)NC(=O)N(CCc2ccccc2)C1=O (stereo not given)	none
CC(C)Oc1ccc(CCN)cc1Cl	NLRP3 yeast inh 53, NALP1 yeast inh 44 | NALP3 confirm 57 | Casp1 ASC ctr inactive | NALP3 retest inactive
CC(C)=CCSc1nnc([C@@H](N)Cc2c[nH]c3ccccc23)o1	tim10-1 inh 45 | tim10-1 conf 32
CC(C)Oc1ccc(C2(C#N)CC[N+](C)(C)CC2)cc1	none
CCCCC/C(=N/O)c1c(C)[nH]c2ccccc12	none
O=C(CCN1CCOCC1)NCC(=O)Nc1ccc(Br)cc1C(=O)c1ccccc1	none
CN(C)C(=O)Oc1ccc2c(=O)c(Oc3ccccc3Br)coc2c1	tim10-1 inh 46 | tim10-1 conf inactive
C=C(C)CSc1nnc([C@@H](N)Cc2c[nH]c3ccccc23)o1	tim10-1 inh 42 | tim10-1 conf 56
Cc1cccnc1-n1c(CN2C(=O)c3ccccc3C2=O)nc2ccccc2c1=O	tim10-1 inh 51 | tim10-1 conf 30
CC(C)OCCCNC(=O)c1c(N)n(CC2CCCO2)c2nc3ccccc3nc12 (stereo not given)	none
CC12CCC3C(CCC4CC(=O)OCC43C)C1CCC2O (stereo not given)	none (no result: NLRP3 yeast inh, NALP1 yeast inh, TIM10 inh, tim23-1 inh, tim10-1 inh)
CCOP(=S)(OCC)SCCSCC	none (no result: NALP1 yeast inh)
CCCCn1c(O)c(C(CC)=Nc2ccc(OC)cc2OC)c(=O)[nH]c1=O	tim10-1 inh 41 | tim10-1 conf inactive
CN1C(=O)c2ccccc2Sc2ccc(C(=O)N3CCC4(CC3)OCCO4)cc21	none (no result: PfHsp90 yeast 2)
CCC1C=CC=CC[C@H](C)[C@@H](O)[C@](C)(O)C(=O)[C@@H](C)[C@H](O)[C@@H](C)C(=O)[C@H](C)[C@@H](O)[C@H](C)C=CC(=O)OC2[C@@H](C)C(CC1)OC1(CC[C@@H](C)C(C[C@H](C)O)O1)[C@@H]2C (stereo not given in full)	NLRP3 yeast inh 82 (no result: PfHsp90 yeast 2, NALP1 yeast inh) | NALP3 confirm 88 | Casp1 ASC ctr 57 | NALP3 retest 72
C[C@@H]1C[C@@H]([C@H](O)CC2CC(=O)NC(=O)C2)C(=O)[C@@H](C)C1	PfHsp90 yeast 2 active, NLRP3 yeast inh 97, TIM10 inh 68, tim23-1 inh 73 (no result: NALP1 yeast inh) | NALP3 confirm 98 | Casp1 ASC ctr 99 | NALP3 retest 98 | TIM10 conf 64 | tim23-1 conf 69
CC(C)n1c(O)c(C2c3cc(Cl)ccc3Oc3[nH]c(=O)n(C(C)C)c(=O)c32)c(=O)[nH]c1=O (stereo not given)	none (no result: NLRP3 yeast inh, TIM10 inh, tim23-1 inh, tim10-1 inh)
COC(=O)C1=C(c2ccc(F)cc2F)C[C@@H]2CC[C@H]1N2C(=O)NC1Cc2ccccc2C1	none (no result: NALP1 yeast inh) | NALP3 confirm inactive

Bioassay records as filed in PubChem.
